Holding throughout (type): functional
Assay [1] deals with Solute carrier family 2, facilitated glucose transporter member 1 (Homo sapiens) (UniProt P11166). The experiment in a line: ST_JUDE_LEISH: Cytotoxicity at 2uM final concentration against transgenic Leishmania Mexicana promastigotes LmGLUT1 that are glucose transport deficient and complemented with the human glucose transporter GLUT1. Activity is measured by DNA content using SYBR green in vitro.

Assay [2] concerns the target Hexose transporter 1 (Plasmodium falciparum) (UniProt O97467). The experiment in a line: ST_JUDE_LEISH: Cytotoxicity at 2uM final concentration against transgenic Leishmania Mexicana promastigotes LmPfHT that are glucose transport deficient and complemented with the Plasmodium falciparum hexose transporter. Activity is measured by DNA content using SYBR green in vitro.

The target of assay [3] is Glucose transporter (Leishmania mexicana) (UniProt O61059). As to the kind of experiment: ST_JUDE_LEISH: Cytotoxicity at 2uM final concentration against transgenic Leishmania Mexicana promastigotes LmGT2 that are glucose transport deficient and complemented with the L. Mexicana glucose transporter 2. Activity is measured by DNA content using SYBR green in vitro.

Results on 4 molecules are retold here after ChEMBL document CHEMBL3433997, “St. Jude Leishmania screening dataset” (2016).

For orientation: inhibition means the relative decrease from the control value, in per cent.

The structures appear in SMILES notation.

Chain of Solute carrier family 2, facilitated glucose transporter member 1 (Homo sapiens) (P11166 whole entry): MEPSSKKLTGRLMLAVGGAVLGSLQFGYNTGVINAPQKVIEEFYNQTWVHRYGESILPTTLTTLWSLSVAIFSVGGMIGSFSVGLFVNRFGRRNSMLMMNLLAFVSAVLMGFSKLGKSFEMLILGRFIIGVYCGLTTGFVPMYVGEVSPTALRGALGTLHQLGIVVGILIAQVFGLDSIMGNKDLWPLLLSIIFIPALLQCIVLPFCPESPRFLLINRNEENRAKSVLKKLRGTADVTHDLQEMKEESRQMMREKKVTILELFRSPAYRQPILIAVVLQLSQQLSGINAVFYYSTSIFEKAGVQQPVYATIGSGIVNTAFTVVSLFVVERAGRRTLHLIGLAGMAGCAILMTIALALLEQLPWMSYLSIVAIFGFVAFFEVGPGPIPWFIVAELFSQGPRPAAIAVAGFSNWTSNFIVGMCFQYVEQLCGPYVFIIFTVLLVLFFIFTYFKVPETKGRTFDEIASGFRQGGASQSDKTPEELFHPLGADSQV

In the case of `COc1ccc2[nH]c3ccccc3c(=O)c2c1`, the inhibition is -0.87% in assay [1], 0.99% in assay [2] and 6.72% in assay [3].

For `Cn1nccc1C(=O)NCCNCc1ccc(-c2cccc(-c3nc4cc(C(F)(F)F)ccc4[nH]3)c2)cc1`, the inhibition worked out at 0.63% in assay [1], 1.93% in assay [2] and 2.51% in assay [3].

Consider `CCOc1ccc(Br)cc1/C=C/C(=O)Nc1ccc(C2CCN(C)CC2)cc1`, for which the inhibition turned out to be 9.52% in assay [1], 7.2% in assay [2] and 5.47% in assay [3].

In the case of `COc1cc2nccc(Nc3cc(C)cc(O)c3)c2cc1OC`, the figures for the inhibition in assay [1], in assay [2] and in assay [3] were 2.64%, 3.99% and 0.8%, respectively.
